Results taken from PubChem BioAssay (NCI).
About 83,000 compounds went through this panel and 20% of them were active in at least one assay; those are over-represented in the sample as a whole.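 How to read the values: 0–100, growth inhibition (40 = 60% inhibited); 0, no net growth; -100 to 0, cell death (-40 = 40% of starting cells died; -100 = all dead).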 Active and inactive are the calls of the source. Rule for the calls: active = growth percent below 10; inactive = the rest.

Key:
Assay in all cases: NCI-60 one-dose screen, 48 h (100 = growth as untreated, 0 = no growth, -100 = all killed)
Settings in all cases: 10 µM unless noted
[1] = test system: DU-145 prostate
[2] = test system: K-562 leukemia
[3] = test system: MALME-3M melanoma
[4] = test system: MDA-MB-231 breast
[5] = test system: RXF 393 renal
[6] = test system: SF-268 CNS
[7] = test system: SF-295 CNS
[8] = test system: SF-539 CNS
[9] = test system: UACC-257 melanoma
[10] = test system: M14 melanoma
[11] = test system: HCT-15 colon
[12] = test system: HT29 colon
[13] = test system: SNB-75 CNS
[14] = test system: SNB-19 CNS
[15] = test system: U251 CNS
[16] = test system: PC-3 prostate
[17] = test system: SK-MEL-5 melanoma
[18] = test system: UACC-62 melanoma
[19] = test system: LOX IMVI melanoma
[20] = test system: SK-MEL-28 melanoma

Measured: growth

COc1cc(C=O)ccc1OC1OC(COC(C)=O)C(OC(C)=O)C(OC(C)=O)C1OC(C)=O (stereo not given)
inactive: [1] 107% | [2] 116% | [3] 102% | [4] 101% | [5] 103% | [6] 99.2% | [7] 102% | [8] 96.7% | [9] 101% | [10] 96.6% | [11] 99.3% | [12] 105% | [13] 106% | [14] 103% | [15] 94.2% | [16] 95.8% | [17] 98.2% | [18] 100% | [19] 103% | [20] 110%

CCCCCOc1ccc(/C=N/Nc2cc(C)nc3ccc(Cl)cc23)cc1
active: [1] 5.9% | [2] -33% | [3] -63.8% | [4] -77.3% | [5] -85.5% | [7] -86% | [8] -78.2% | [10] -15.4% | [11] -93.8% | [12] -18.9% | [15] -75% | [16] 9.76% | [19] -96.9% | [20] -85.8%
inactive: [6] 72% | [9] 99.2% | [13] 41% | [14] 16.9% | [17] 74.2% | [18] 83.6%

O=C1Nc2cc(-c3ccc(NC(=O)c4ccccc4)cc3)ccc2/C1=C/c1ccc[nH]1
inactive: [1] 98.9% | [2] 95.1% | [3] 102% | [4] 90% | [5] 111% | [6] 101% | [7] 106% | [8] 98% | [9] 110% | [10] 105% | [11] 87.9% | [12] 109% | [13] 99% | [14] 98.8% | [15] 90.2% | [16] 101% | [17] 103% | [18] 98.4% | [19] 96.2% | [20] 119%

CCCCCCNC(=O)Oc1ccc(/C(=C(\C)c2ccccc2)c2ccc(OCCN3CCCCC3)cc2)cc1
inactive: [1] 82.8% | [3] 34.2% | [4] 78.1% | [5] 47.6% | [6] 68.3% | [7] 35.4% | [8] 23.3% | [13] 92.5% | [14] 74.6% | [15] 50.1% | [16] 47.9% | [17] 71.2% | [19] 53.9% | [20] 48.8%
active: [2] 4.69% | [9] -0.337% | [10] -22.9% | [11] 8.13% | [12] -6.46% | [18] 5.21%

COc1ccc(/C=C2\Oc3cc(OCCCN4CCCCC4)ccc3C2=O)cc1OC
active: [2] -22.8%
inactive: [1] 95.9% | [3] 104% | [4] 78.6% | [5] 74.4% | [6] 86.5% | [7] 102% | [8] 91.5% | [9] 102% | [10] 98.7% | [11] 76.4% | [12] 59.3% | [13] 78.9% | [14] 93.7% | [15] 94.2% | [16] 79.6% | [17] 94.5% | [18] 99.1% | [19] 81.7% | [20] 105%

CN1CCC(=C(c2ccccc2)c2ccccc2)C(c2ccccc2)C1 (stereo not given)
inactive: [1] 104% | [2] 106% | [3] 104% | [4] 94.8% | [5] 88% | [6] 97.8% | [7] 99.3% | [8] 101% | [9] 105% | [10] 112% | [11] 82.5% | [12] 82.9% | [13] 88% | [14] 95.5% | [15] 93.3% | [16] 93.6% | [17] 101% | [18] 97.1% | [19] 86% | [20] 110%

N#C/C(=C\c1ccc(C(F)(F)F)cc1)c1cc2ccccc2[nH]1
inactive: [1] 105% | [2] 90.3% | [3] 103% | [4] 92.7% | [5] 113% | [6] 99.4% | [7] 99.8% | [8] 107% | [9] 104% | [10] 108% | [11] 92.5% | [12] 99.7% | [13] 89% | [14] 102% | [15] 105% | [16] 93.9% | [17] 95.6% | [18] 95.1% | [19] 99.7% | [20] 102%

COc1ccc(C(=O)CSc2nc(-c3cc(OC)ccc3OC)cc(-c3ccc(Cl)cc3)c2C#N)cc1
active: [3] -6.38%
inactive: [1] 65.9% | [2] 77.9% | [4] 33.2% | [5] 26.5% | [6] 59.2% | [7] 18.5% | [8] 30.5% | [9] 58% | [10] 48.6% | [11] 62.7% | [12] 48.3% | [13] 30.9% | [14] 40.3% | [15] 35.7% | [16] 56.8% | [17] 36.6% | [18] 16.8% | [19] 68.5% | [20] 32.1%

N#C/C(=C\c1ccc([N+](=O)[O-])s1)c1nc2cc(Cl)ccc2s1
active: [2] 1.75% | [3] -57.1% | [4] -47.2% | [5] 6.88% | [8] -35% | [10] -78.1% | [11] -45.9% | [15] 1.57% | [16] -0.522% | [17] -94.4% | [19] -29.2%
inactive: [1] 57.4% | [6] 27.9% | [7] 91.7% | [9] 55.6% | [12] 33.7% | [13] 49.7% | [14] 12.8% | [18] 19.5% | [20] 21.1%

O=C(CNCCN1CCOCC1)N1c2cccc3cccc(c23)N(C(=O)CNCCN2CCOCC2)C1c1cn(-c2ccccc2)nc1-c1cccc([N+](=O)[O-])c1
active: [2] -21.4% | [3] -87.3% | [10] -16.1% | [12] 7.37%
inactive: [1] 87.8% | [4] 54.4% | [5] 47.9% | [6] 69.6% | [7] 100% | [8] 63.3% | [9] 90.3% | [11] 43.6% | [13] 57.9% | [14] 77.1% | [15] 55.2% | [16] 62.4% | [17] 57.7% | [18] 94.8% | [19] 53.9% | [20] 64%

CNCCn1c(=O)c2cc(OC)c(OC)cc2c2ccc3cc4c(cc3c21)OCO4
active: [1] 5.52% | [2] 2.28% | [3] -85.3% | [4] 0.962% | [5] -76.1% | [7] 6.74% | [8] -30.4% | [9] -76.3% | [10] -50.5% | [12] 2.8% | [13] -0.403% | [14] 8.32% | [15] 5.74% | [16] 8.41% | [17] -60.7% | [18] -79.7% | [19] -46.1% | [20] -34.2%
inactive: [6] 11.9% | [11] 17.3%

C=C1C(=O)O[C@H]2[C@H]1CC/C(COC(=O)NCc1c[nH]c3ccc(F)cc13)=C\CC[C@@]1(C)O[C@@H]21
inactive: [6] 36% | [7] 61.2% | [9] 14.3% | [13] 26.4% | [14] 39.5% | [15] 18.7% | [16] 32%
active: [1] -62.9% | [2] 1.89% | [3] -68.8% | [4] -57.5% | [5] -88.5% | [8] -52.6% | [10] -50.8% | [11] -63.9% | [12] -50.2% | [17] -14.9% | [18] -75.1% | [19] -83.4% | [20] -62.5%

Cc1cc(C(=O)/C=C/c2ccc[nH]2)ccc1-n1ccc(C(F)(F)F)n1
active: [16] 6.59%
inactive: [1] 96% | [2] 53.3% | [3] 94.7% | [4] 30.6% | [5] 21.2% | [6] 49.1% | [7] 85% | [8] 13.5% | [9] 97.4% | [10] 90.5% | [11] 84.1% | [12] 89.9% | [13] 63.2% | [14] 85.1% | [15] 25.9% | [17] 98.2% | [18] 84% | [19] 90.8% | [20] 100%

CN1CCN(c2ccc(NC3=C(Cl)C(=O)c4ncccc4C3=O)cc2C(F)(F)F)CC1
inactive: [1] 96.6% | [6] 87.7% | [7] 106% | [8] 104% | [10] 39.8% | [12] 78.3% | [13] 96.9% | [14] 101% | [15] 88.6% | [16] 62.9% | [17] 92.8% | [18] 87% | [20] 76.9%
active: [2] 3.72% | [3] -92.1% | [4] 4.49% | [5] -71.4% | [9] -56.8% | [11] -47% | [19] -56.2%

CNC(=O)c1cncc(Cn2nc(C)c(NC(=O)c3ccc(COc4ccc(C(F)(F)F)cc4C)cc3)c2C)c1
inactive: [1] 67% | [2] 37% | [3] 73.8% | [4] 78.2% | [5] 83.7% | [6] 70.8% | [7] 40.4% | [8] 80.7% | [9] 18.4% | [10] 73.3% | [11] 74.7% | [12] 56.5% | [13] 77.7% | [14] 56.6% | [15] 63.7% | [16] 53.9% | [18] 64.7% | [19] 64.3% | [20] 81.6%
active: [17] 7.09%

CCOC(=O)Oc1c(OC)cc(C(=O)c2ccc(OC)c(O)c2OC)cc1OC
inactive: [1] 13.8% | [2] 10.8% | [3] 49.1% | [4] 30.8% | [6] 48.7% | [7] 22.6% | [9] 47.3% | [11] 14.7% | [12] 29.5% | [13] 34.1% | [14] 25.9% | [15] 23.5% | [16] 22.8% | [17] 32% | [18] 34.3% | [19] 49.7% | [20] 53.1%
active: [5] -10.1% | [8] -15.7% | [10] -9.21%
